According to PubChem BioAssay (EPA / NIEHS):
The source made the active and inactive calls. The calls were made as follows: active = hit-call score of the fitted dose curve at least 0.9, where 1 is the maximum; inactive = score below 0.9.

Assays:
Settings in all cases: actives raise or lower the signal
[1] = CEETOX_H295R_11DCORT_noMTC: CeeTox H295R High-throughput Steroidogenesis Assay for 11-Deoxycortisol (11DCORT), maximum tolerated concentration (MTC) filtered results only (AID 2283911)
Description: (§1) CEETOX_H295R is a cell-based, multiplexed-readout assay that uses H295R, a human adrenal gland cell line, with measurements taken at 48 hours after chemical dosing in a 96-well plate.CEETOX_H295R_11DCORT_noMTC is one of 12 assay component(s) measured or calculated from the CEETOX_H295R assay (11 hormones and 1 viability assay). It is designed to make measurements of hormone induction, a form of inducible reporter, as detected with absorbance signals by HPLC-MS-MS technology. The concentrations for these components have not been pre-filtered for the maximum tolerated concentration (MTC) based on the MTT assay (_noMTC).Data from the assay component CEETOX_H295R_11DCORT_noMTC was analyzed into 1 assay endpoint. This assay endpoint, CEETOX_H295R_11DCORT_noMTC, was analyzed with bidirectional fitting relative to DMSO as the negative control and baseline of activity. […]
(§2) Cell culture and media preparation procedures were conducted in accordance with OECD Test No. 456 guidelines, with minor modifications. […] For steroid quantification, media samples were shipped to OpAns, LLC (Durham, NC) on dry ice, and samples were thawed to room temperature prior to liquid-liquid extraction. […] Steroid hormones were separated by HPLC, eluted using a reverse phase C18 gradient with electrospray positive ionization, followed by quantification by tandem mass spectrometry (MS/MS). […]

[2] = CEETOX_H295R_OHPREG_noMTC: CeeTox H295R High-throughput Steroidogenesis Assay for OH-Pregnenolone (OHPREG), maximum tolerated concentration (MTC) filtered results only (AID 2283912)
Outline: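 Readout is HPLC-MS/MS quantification of 17alpha-hydroxypregnenolone released by forskolin-stimulated H295R cells over 48 h of chemical exposure, DMSO as baseline.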

[3] = CEETOX_H295R_OHPROG_noMTC: CeeTox H295R High-throughput Steroidogenesis Assay for OH-Progesterone (OHPROG), maximum tolerated concentration (MTC) filtered results only (AID 2283914)
Outline: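 Analysis uses all tested concentrations, without maximum-tolerated-concentration screening by MTT. H295R cells, forskolin-primed (10 uM, 48 h), receive chemical for 48 h; hormone in medium measured by HPLC-MS/MS, with bidirectional curve fitting against DMSO.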

[4] = CEETOX_H295R_CORTISOL_noMTC: CeeTox H295R High-throughput Steroidogenesis Assay for Cortisol, maximum tolerated concentration (MTC) filtered results only (AID 2283916)
Outline: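 H295R adrenal cells were pre-stimulated 48 h with 10 uM forskolin, then exposed 48 h to test chemical in 0.1% DMSO. Medium cortisol was measured by MTBE extraction and HPLC-MS/MS; bidirectional fit versus DMSO, concentrations not MTC-filtered.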

[5] = CEETOX_H295R_CORTIC_noMTC: CeeTox H295R High-throughput Steroidogenesis Assay for Corticosterone (CORTIC), maximum tolerated concentration (MTC) filtered results only (AID 2283917)
Outline: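 Forskolin-stimulated (10 uM, 48 h) H295R cells are dosed 48 h with chemical in DMSO (0.1% final); corticosterone change is quantified by HPLC-MS/MS and fitted bidirectionally against DMSO, unfiltered for MTT-derived MTC.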

[6] = CEETOX_H295R_DOC_noMTC: CeeTox H295R High-throughput Steroidogenesis Assay for DOC, maximum tolerated concentration (MTC) filtered results only (AID 2283918)
Description: as §1, with “plate.CEETOX_H295R_DOC_noMTC” for “plate.CEETOX_H295R_11DCORT_noMTC”, “CEETOX_H295R_DOC_noMTC” for “CEETOX_H295R_11DCORT_noMTC”, “CEETOX_H295R_DOC_noMTC,” for “CEETOX_H295R_11DCORT_noMTC,”
as §2

[7] = CEETOX_H295R_PROG_noMTC: CeeTox H295R High-throughput Steroidogenesis Assay for Progesterone (PROG), maximum tolerated concentration (MTC) filtered results only (AID 2283920)
Outline: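 Progesterone synthesis in the human adrenal line H295R is measured by HPLC-MS/MS after 48 h chemical exposure following 48 h forskolin (10 uM) stimulation. Activity in either direction is fitted relative to DMSO.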

Row | SMILES | outcome [1] | outcome [2] | AC50 [3] | outcome [4] | outcome [5] | outcome [6] | AC50 [7] | outcome [3] | outcome [7]
1 | Cc1ccc(C(C)C)cc1O | inactive | inactive | 33 µM (active) | inactive | inactive | inactive | 41.4 µM (active) | – | –
2 | CC1CC(OC(=O)c2ccccc2O)CC(C)(C)C1 (centres undefined) | inactive | inactive | – | inactive | inactive | inactive | – | inactive | inactive
